# Only some compounds are listed: those with a hit (about 2.8% of all), similar ones and a draw of the others.
# MITF TRPM1 HTS: activators of MITF-driven TRPM1 promoter reporter, primary screen, cell-based, SK-MEL-5, luciferase, single point | SK-MEL-5 TRPM1-promoter luciferase, 24 h; % of positive control, neutral wells = 0 | activation, % at 12.5 µM | 300,000 tested, 0.75% active;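 active = mean activation of at least 80% with every replicate also reaching 80%; inconclusive = mean reaches 80% but some replicate falls short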;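 also: 0% = neutral control wells and 100% = parthenolide positive control wells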
# Wnt bcat act: Wnt/beta-catenin pathway activators, primary screen, cell-based, plate reader, single point. activation, % at 9.35 µM. AID 743398, 2014. 300,000 tested, 1.2% active. Wnt/beta-catenin reporter cell assay, activator; in the data active = activation above about 30%, passing the limit was not always enough; inconclusive = no clear call, values can overlap the other calls;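 also: 0% = neutral control wells and 100% = positive control wells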
# esBAF inh: Bmi1 luciferase reporter increase in mESCs, primary screen, esBAF inhibitor project, mouse ES cells, Bmi1 luciferase knock-in, single point. reporter increase, % at 12.5 µM. 350,000 tested, 2% active. AID 602393, 2012. 24 h; 100% = twice the neutral-well signal; in the data active = activation above about 40%; inconclusive = no clear call, values can overlap the other calls;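 also: 0% = median of the plate's neutral control wells and 100% = double that signal; a rise in the Bmi1 reporter signal indicates esBAF inhibition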
# FXN GAA850 act: FXN promoter activators, primary screen, cell-based, luciferase luminescence, HEK293 lucGAA850. HEK293 lucGAA850 FXN promoter luciferase reporter, 24 h; percent of 10 µM SAHA response. activation, % at 6 µM. 360,000 tested, 0.56% active. AID 540364, 2011;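 active = activation above the average of all compounds screened plus 3 SD, cutoff fixed separately per campaign, cut at about 7.5% in these data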;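 also: 0% = DMSO wells and 100% = 10 µM SAHA wells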
# An asterisk follows results filed as active; u = inconclusive; x = not tested or not shown.
SMILES,MITF TRPM1 HTS,Wnt bcat act,esBAF inh,FXN GAA850 act
Cc1ccc2sc(NC(=O)C3CC3)nc2c1C,37,22,63*,4
CCCOc1ccc(/C=N/Nc2ccccn2)cc1OC,91*,5,29,7
O=C(C[C@H]1CC[C@H](NC(=O)CC2CC2)[C@@H](CO)O1)NCc1ccc(Cl)cc1,x,x,0,x
CCC(=O)NC(c1ccccc1)c1nc2ccccc2[nH]1 (configuration not stated),44,x,49*,4
COc1ncccc1-c1nnn(-c2ccc(F)cc2)n1,-15,34*,54*,4
C[C@@H]1CN([C@@H](C)CO)C(=O)c2cccc(NC(=O)Nc3ccccc3)c2O[C@H]1CN(C)Cc1ccncc1,x,x,1,x
CCN1CCN(C(=O)c2cc3ccc(OC)cc3[nH]2)CC1,95*,11,29,4
CC(C)=CCc1c(O)cc2c(=O)c3ccc(O)cc3oc2c1O,x,-2,59*,2
CCNC(=O)C[C@H]1CC[C@H]2[C@@H](COc3ccc(NC(=O)Nc4ccc(F)cc4)cc3C(=O)N2C)O1,x,x,0,x
COc1cccc(-c2csc(NC(C)=O)n2)c1,83*,x,78*,2
O=C(NNc1c2ccccc2nc2ccccc12)c1cccc(O)c1,-7,x,x,3
O=C(CCCC(=O)c1ccc(O)cc1)c1ccc(O)cc1,98*,56*,30,2
COC(=O)c1ccc(NC(=O)C2CC3CCC2C3)cc1 (configuration not stated),98*,-2,47*,4
CN(C)S(=O)(=O)c1ccc(C(=O)NCCSc2ccccc2)cc1,41,x,53*,0
O=C(OCC(=O)N1CCCc2ccccc21)c1ccccc1[N+](=O)[O-],84*,-2,111*,3
C=CCc1ccc(OCCn2cccc2C=O)c(OC)c1,93*,x,x,4
C/C=C/c1cnc2c(c1)C(=O)N([C@@H](C)CO)C[C@H](C)[C@H](CN(C)C(=O)c1cccc(F)c1)O2,x,x,0,x
CCOC(=O)c1ccc(NC(=O)N2CCCCC2)cc1,101*,x,38,3
Cc1onc(-c2ccccc2)c1C(=O)Nc1nc(-c2cc(F)ccc2F)cs1,u,-2,30,2
COc1ccc(/C=C/C(=O)Nc2cc(C)nn2-c2nc3ccccc3[nH]2)cc1,92*,8,x,4
O=C(C[C@H]1C=C[C@H](NC(=O)c2ccccc2)[C@@H](CO)O1)Nc1ccc(-c2ccccc2)cc1,x,x,14,x
Cc1ccc(-c2cc(-c3ccccc3Cl)[nH]n2)c(O)c1,71,30,52*,4
Cc1noc(C)c1S(=O)(=O)N(C)C[C@H]1OCCCC[C@@H](C)Oc2ccc(NS(=O)(=O)c3ccccc3)cc2C(=O)N([C@H](C)CO)C[C@@H]1C,x,x,6,x
CC1CCC(NC(=O)c2ccc(NS(=O)(=O)c3ccc4[nH]c(=O)[nH]c4c3)cc2)CC1 (configuration not stated),98*,23,x,5
Cc1ccc(C(=O)NC(=S)Nc2cccnc2Cl)cc1,145*,41*,23,4
SMILES,MITF TRPM1 HTS,Wnt bcat act,esBAF inh,FXN GAA850 act
Cc1ccc2nc(SCC(=O)c3ccccc3)nc(=O)n2c1,71,12,68*,1
COc1ccc(N=Cc2c(O)c3ccccc3n2C(C)=O)cc1,28,30*,27,2
C[C@@H]1CN([C@@H](C)CO)C(=O)c2cccc(NS(=O)(=O)c3cccs3)c2O[C@H]1CN(C)CC1CCCCC1,x,x,1,x
O=C(NCc1cc(F)ccc1F)C1CCC(=O)N(C2CCCCCC2)C1 (configuration not stated),49,11,48*,1
Nc1nnc(SCC(=O)c2cccc([N+](=O)[O-])c2)s1,7,-1,x,0
CCC(CO)Oc1cc(NCc2ccccc2)c2ncn(C(C)C)c2c1 (configuration not stated),-10,-3,60*,0
O=C(NCCc1ccc(F)cc1)Nc1ccc2c(c1)OCO2,20,48*,x,4
CCOC(=O)C1CCCN(C(=O)COc2ccccc2O)C1 (configuration not stated),x,x,0,-1
CO[C@@H]1CN(C)C(=O)c2ccc(NC(=O)c3cc(C)on3)cc2OC[C@@H](C)N(S(=O)(=O)c2cccc(C)c2)C[C@H]1C,x,x,3,x
S=C(c1ccc(-c2ccc(Cl)cc2)o1)N1CCCCC1,83*,x,29,4
O=C(CCc1ccccc1)Nc1ccc(NC(=O)c2ccco2)cc1,22,3,16,2
COc1ccc(Cc2c(-c3ccc(F)cc3)nc3ccc(Cl)cn23)c(C)c1,x,-1,44*,x
COc1ccc(NC(=O)N(C)C[C@H]2OCCCC[C@@H](C)Oc3ccc(NS(C)(=O)=O)cc3C(=O)N([C@H](C)CO)C[C@H]2C)cc1,x,x,6,x
O=C(CNC(=O)c1ccccc1)N=Nc1c(O)[nH]c2ccc(Br)cc12,-6,-1,-3,1
CCCCOC(=O)c1ccc(Nc2ccc([N+](=O)[O-])cn2)cc1,-4,-1,x,2
Cc1ccc2c(c1)COc1c3ccc(C(=O)NCC4CC4)cc3nn1-2,78,18,94*,2
CC(=O)/C=C/c1ccc2ccccc2n1,-19,x,x,-4
CC1Cc2ccccc2N1C(=O)CSc1ncc(-c2ccc(F)cc2)n1C (configuration not stated),42,59*,12,5
Cn1c(-c2ccncc2)nc2ccccc21,3,2,3,0
COc1ccc(/C=C2\SC(=O)N(CCNC(=O)Cn3cnnn3)C2=O)cc1,u,20,x,-1
CCc1cc(/C(Cc2ccc3ccccc3n2)=N\O)c(O)cc1O,-8,-6,50*,-1
COc1ccc(CNC(=O)C(c2ccncc2)N(C(=O)Cc2cccs2)c2ccccc2)cc1 (configuration not stated),-19,3,x,0
N#C/C(=C\Nc1ccc2c(c1)OCCO2)c1nc(-c2ccccc2)cs1,20,-6,x,3
Cc1cccc(S(=O)(=O)N[C@@H]2CC[C@H](CCNC(=O)CCN3CCCCC3)O[C@H]2CO)c1,x,x,3,x
CC1Cc2nc(SCC(=O)NCc3ccccc3)n(Cc3ccccc3)c(=O)c2S1 (configuration not stated),2,2,0,4
SMILES,MITF TRPM1 HTS,Wnt bcat act,esBAF inh,FXN GAA850 act
O=C(CC1CC2CCC1C2)Nc1nc(-c2ccccn2)cs1 (configuration not stated),7,6,x,1
C[C@@H]1CN([C@@H](C)CO)C(=O)c2cc(C3=CCCCC3)cnc2O[C@@H]1CN(C)C(=O)c1cccnc1,x,x,3,x
CCC(=O)N1C[C@@H](C)[C@@H](OC)CN(C)C(=O)c2cc(NC(=O)Nc3cccc(F)c3)ccc2OC[C@H]1C,x,x,2,x
Clc1ccc(SCc2nc3ccccc3[nH]2)cc1,119*,x,36,3
COc1ccc(NC(=O)Nc2cccc3c2O[C@H](CN(C)Cc2ccc(C(=O)Nc4ccccc4N)cc2)[C@@H](C)CN([C@@H](C)CO)C3=O)cc1,x,x,-8,x
Cc1sc2c(c1C)C(=O)/C(=C\Nc1ccncc1)S(=O)(=O)N2C,x,44*,x,-1
CC(=O)COc1ccc2c(C)c(C)c(=O)oc2c1,x,4,11,3
CCN1C(=O)/C(=C\c2ccc(-c3cccc(C(=O)OC)c3)o2)SC1=Nc1ccc(C(=O)O)cc1,x,-2,x,x

# Screens: PubChem BioAssay, several laboratories
